Test results reported in PubChem BioAssay (EPA / NIEHS).
Results filed as inconclusive are left out. Active and inactive are the calls of the source. Rule for the calls: active = hit-call score of the fitted dose curve at least 0.9, where 1 is the maximum; inconclusive = response in the unintended direction; inactive = score below 0.9.

Experiments:
[1] = target: human Protein Tyrosine Phosphatase Receptor Type B (PTPRB), PTPRB (gene 5787) (UniProt P23467); test: NVS_ENZ_hPTPRB: NovaScreen (NVS) Enzymatic Assay for human Protein Tyrosine Phosphatase Receptor Type B (PTPRB) (AID 2283211)
Method in brief: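 Recombinant human PTPRB with a fluorescent substrate, product separated by electrophoretic mobility shift; read 1 h after dosing. Primary screen in duplicate at 25 uM; actives then retested in concentration series; loss of signal versus DMSO.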

[2] = target: human Protein Tyrosine Phosphatase Receptor Type M (PTPRM), PTPRM (gene 5797) (UniProt P28827); test: NVS_ENZ_hPTPRM: NovaScreen (NVS) Enzymatic Assay for human Protein Tyrosine Phosphatase Receptor Type M (PTPRM) (AID 2283215)
Method in brief: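 Read-out is fluorescence after electrophoretic separation of substrate and product, taken 1.33 h post-dosing with recombinant enzyme. Compounds screened at 25 uM in duplicate, then concentration series for actives; activity as signal loss relative to DMSO.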

Sequence of human Protein Tyrosine Phosphatase Receptor Type M (PTPRM), PTPRM (gene 5797) (P28827 whole entry, looked up): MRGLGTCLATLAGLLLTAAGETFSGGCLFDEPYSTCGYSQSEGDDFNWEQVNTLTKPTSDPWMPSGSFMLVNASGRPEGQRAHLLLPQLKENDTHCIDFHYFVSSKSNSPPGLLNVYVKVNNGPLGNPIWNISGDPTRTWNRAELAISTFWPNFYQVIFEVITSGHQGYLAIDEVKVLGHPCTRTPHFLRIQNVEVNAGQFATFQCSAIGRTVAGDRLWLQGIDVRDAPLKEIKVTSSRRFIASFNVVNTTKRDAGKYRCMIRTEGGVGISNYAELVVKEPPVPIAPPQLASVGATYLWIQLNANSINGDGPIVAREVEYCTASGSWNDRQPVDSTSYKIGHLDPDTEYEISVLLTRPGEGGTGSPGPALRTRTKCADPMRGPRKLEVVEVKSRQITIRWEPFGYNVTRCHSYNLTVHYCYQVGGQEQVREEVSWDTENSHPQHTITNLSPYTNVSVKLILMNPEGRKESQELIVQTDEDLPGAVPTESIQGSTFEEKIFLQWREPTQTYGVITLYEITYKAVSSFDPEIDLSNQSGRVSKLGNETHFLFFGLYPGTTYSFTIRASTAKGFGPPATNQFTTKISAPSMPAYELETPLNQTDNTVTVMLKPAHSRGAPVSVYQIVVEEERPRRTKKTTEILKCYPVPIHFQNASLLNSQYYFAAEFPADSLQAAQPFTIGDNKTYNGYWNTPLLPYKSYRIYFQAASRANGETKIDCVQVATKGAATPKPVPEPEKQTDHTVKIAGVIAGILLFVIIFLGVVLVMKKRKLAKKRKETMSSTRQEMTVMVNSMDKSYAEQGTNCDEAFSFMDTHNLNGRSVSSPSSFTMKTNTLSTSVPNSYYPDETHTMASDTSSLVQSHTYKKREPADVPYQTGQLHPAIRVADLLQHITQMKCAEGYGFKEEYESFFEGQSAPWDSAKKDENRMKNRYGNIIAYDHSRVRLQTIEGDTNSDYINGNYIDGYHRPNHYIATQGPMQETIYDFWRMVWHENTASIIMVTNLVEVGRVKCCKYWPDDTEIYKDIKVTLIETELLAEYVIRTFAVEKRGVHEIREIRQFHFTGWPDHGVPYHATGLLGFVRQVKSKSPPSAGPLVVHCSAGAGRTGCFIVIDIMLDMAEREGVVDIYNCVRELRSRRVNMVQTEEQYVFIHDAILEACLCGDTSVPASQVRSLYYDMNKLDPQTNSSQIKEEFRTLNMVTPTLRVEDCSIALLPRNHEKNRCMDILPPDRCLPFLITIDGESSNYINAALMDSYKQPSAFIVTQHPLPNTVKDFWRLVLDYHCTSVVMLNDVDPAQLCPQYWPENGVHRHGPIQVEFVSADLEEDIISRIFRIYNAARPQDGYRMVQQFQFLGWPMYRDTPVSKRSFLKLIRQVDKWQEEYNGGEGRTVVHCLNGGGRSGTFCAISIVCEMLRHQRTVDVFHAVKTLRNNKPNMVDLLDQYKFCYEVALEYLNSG
Sequence of human Protein Tyrosine Phosphatase Receptor Type B (PTPRB), PTPRB (gene 5787) (P23467 whole entry, looked up): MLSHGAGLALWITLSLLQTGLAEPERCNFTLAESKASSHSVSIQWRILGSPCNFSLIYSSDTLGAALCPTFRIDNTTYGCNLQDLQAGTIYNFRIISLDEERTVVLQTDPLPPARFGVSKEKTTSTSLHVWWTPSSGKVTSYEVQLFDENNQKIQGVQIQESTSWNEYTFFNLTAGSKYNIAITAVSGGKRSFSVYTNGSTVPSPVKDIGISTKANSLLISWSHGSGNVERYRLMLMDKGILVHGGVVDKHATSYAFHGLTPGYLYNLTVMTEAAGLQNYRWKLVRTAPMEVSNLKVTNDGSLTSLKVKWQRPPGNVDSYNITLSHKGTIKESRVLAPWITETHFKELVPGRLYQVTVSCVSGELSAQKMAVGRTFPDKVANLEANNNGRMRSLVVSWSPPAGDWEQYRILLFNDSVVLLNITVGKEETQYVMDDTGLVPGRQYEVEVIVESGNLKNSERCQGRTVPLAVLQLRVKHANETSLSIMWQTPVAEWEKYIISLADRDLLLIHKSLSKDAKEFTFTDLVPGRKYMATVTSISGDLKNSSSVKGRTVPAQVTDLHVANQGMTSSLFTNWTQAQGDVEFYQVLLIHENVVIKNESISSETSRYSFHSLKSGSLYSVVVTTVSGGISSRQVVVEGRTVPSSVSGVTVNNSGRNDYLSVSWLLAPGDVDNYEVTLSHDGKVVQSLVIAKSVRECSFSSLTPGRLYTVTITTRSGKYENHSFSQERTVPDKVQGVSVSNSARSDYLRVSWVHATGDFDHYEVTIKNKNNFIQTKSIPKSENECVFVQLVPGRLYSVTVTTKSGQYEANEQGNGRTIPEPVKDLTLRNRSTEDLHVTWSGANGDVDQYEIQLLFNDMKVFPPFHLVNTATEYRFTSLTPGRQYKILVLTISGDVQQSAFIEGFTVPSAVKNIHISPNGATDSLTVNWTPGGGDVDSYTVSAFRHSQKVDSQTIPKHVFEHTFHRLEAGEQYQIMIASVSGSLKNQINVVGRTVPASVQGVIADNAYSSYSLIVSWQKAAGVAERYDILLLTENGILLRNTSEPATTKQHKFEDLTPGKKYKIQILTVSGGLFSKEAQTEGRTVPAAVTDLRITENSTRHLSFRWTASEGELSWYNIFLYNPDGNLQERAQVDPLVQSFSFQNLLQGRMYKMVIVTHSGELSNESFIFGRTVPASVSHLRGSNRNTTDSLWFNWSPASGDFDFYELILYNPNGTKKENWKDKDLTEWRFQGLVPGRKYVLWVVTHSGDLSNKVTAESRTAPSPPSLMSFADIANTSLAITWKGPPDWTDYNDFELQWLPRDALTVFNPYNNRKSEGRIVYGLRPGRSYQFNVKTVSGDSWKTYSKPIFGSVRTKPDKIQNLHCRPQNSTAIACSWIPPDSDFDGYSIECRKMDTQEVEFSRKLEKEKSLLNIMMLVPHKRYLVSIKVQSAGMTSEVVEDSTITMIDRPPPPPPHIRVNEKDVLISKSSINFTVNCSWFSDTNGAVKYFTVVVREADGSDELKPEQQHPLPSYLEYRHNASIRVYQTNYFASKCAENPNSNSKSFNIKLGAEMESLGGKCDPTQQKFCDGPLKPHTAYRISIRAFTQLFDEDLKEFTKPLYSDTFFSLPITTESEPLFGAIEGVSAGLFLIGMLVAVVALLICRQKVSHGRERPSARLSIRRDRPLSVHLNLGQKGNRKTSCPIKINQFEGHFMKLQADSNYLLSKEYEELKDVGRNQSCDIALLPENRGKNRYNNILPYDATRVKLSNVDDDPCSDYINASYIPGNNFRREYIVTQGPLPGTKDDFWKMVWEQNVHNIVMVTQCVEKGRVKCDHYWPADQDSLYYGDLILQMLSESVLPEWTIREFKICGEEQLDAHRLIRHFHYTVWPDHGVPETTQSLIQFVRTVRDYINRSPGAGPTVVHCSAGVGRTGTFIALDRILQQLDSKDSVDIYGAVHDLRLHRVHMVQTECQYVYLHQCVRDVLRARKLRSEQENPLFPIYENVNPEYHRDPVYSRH

Compound	outcome [1]	outcome [2]
FC(F)(F)C(F)(F)C(F)(F)C(F)(F)C(F)(F)C(F)(F)CCI	inactive	–
O=C(OCCCCCOC(=O)c1ccccc1)c1ccccc1	–	inactive
